Screening results: PubChem BioAssay, National Center for Advancing Translational Sciences (NCATS)
Shown are actives, neighbours in structure and some others; about 2.8% of the full set was active somewhere.
IP6K1 inhibitor: Primary qHTS assay for small molecule inhibitors of Inositol hexaphosphate kinase 1 (IP6K1) | Inositol hexakisphosphate kinase 1 (Homo sapiens), Q92551 | actives 0.81% (n = 140,000) | IP6K1 kinase, ADP-Glo luminescence, 2 h; hits give low values | activity change, % (series mostly up to about 58 µM) | AID 1645851, 2021; in the data active = activity change below about -25%; also: % is scaled to controls: 0 for no effect and ±100 for the full control effect
Target sequence (Q92551 whole entry, looked up): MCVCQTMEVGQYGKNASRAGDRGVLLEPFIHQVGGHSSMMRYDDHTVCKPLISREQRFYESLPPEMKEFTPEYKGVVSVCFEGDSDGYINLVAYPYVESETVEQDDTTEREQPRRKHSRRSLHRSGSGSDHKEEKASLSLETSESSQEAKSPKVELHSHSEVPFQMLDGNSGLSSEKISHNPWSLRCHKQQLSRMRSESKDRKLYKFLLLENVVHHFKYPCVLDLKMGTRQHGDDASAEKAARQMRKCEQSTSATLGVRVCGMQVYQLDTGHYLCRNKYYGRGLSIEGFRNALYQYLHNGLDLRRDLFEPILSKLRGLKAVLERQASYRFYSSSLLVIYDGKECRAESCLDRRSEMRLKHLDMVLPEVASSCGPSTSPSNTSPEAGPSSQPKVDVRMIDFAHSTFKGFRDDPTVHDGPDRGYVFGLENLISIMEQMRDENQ
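ADP-Glo luminescence measures ADP made by human IP6K1 during a 2 h RT reaction with ATP/IP6 (mix at 1.3 mM/130 uM); top library doses 57.5 and 19.1 uM final.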
KDM5B inh: Primary screen for KDM5B Histone Demethylases FDH-coupled qHTS; Lysine-specific demethylase 5B (Homo sapiens), Q9UGL1; KDM5B demethylase, FDH-coupled NADH fluorescence (FDH is formaldehyde dehydrogenase); Potency, µM (top dose mostly 57.7 µM), usual class: inhibitors; actives 2.6% (n = 220,000); AID 1347165, 2019; also: potency is read from the fitted curve at half-maximal effect; 0% is about no effect; nearly all actives have a fitted effect of over 70% in size
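Measured: NADH fluorescence change, 30 min, RT. System: KDM5BΔAP 200 nM final, H3K4me3 peptide, α-KG, Fe(II), ascorbate, NAD⁺ plus FDH, pH 7.5 HEPES. Compounds: titrated, 10 min pre-incubation with enzyme.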
SNCA expr inhib: Primary qHTS assay for inhibitors of alpha-synuclein gene (SNCA) expression | Potency, µM (doses to about 57.2 µM), without a hit: at the top dose activity change, negative = inhibition, most hits filed as inhibitors | actives 0.17% (n = 140,000) | HEK-293 SNCA-luciferase knock-in, luminescence, 24 h | AID 1671194, 2021;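 also: potency is read from the fitted curve at half-maximal effect; plate controls were DMSO cells for no effect and cell-free wells for full effect; nearly all actives have a fitted effect of over 45% in size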
HEK293 viab: GF-AFC viability counterscreen for inhibitors of alpha-synuclein gene (SNCA) expression; HEK-293-SNCA-luc viability, GF-AFC fluorescence, 24 h; Potency, µM (doses to about 57.1 µM), for inactives: at the top dose activity change, negative = cytotoxicity, actives largely listed as cytotoxic; actives 0.12% (n = 150,000);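 also: potency is read from the fitted curve at half-maximal effect; 0% = DMSO-treated cells and -100% = medium-only wells without cells; nearly all actives have a fitted effect of over 30% in size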
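Cytotoxicity counterscreen: after 24 h compound treatment of genome-edited SNCA-luciferase HEK-293 cells, live-cell protease substrate GF-AFC read by fluorescence after 30 min; activity scaled between DMSO (0%) and medium-only (-100%), curves Hill-fitted.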
Numbers without * were called inactive; i = inactive; u = inconclusive; x = not tested or not shown; ! = not active in a repeat; [ ] = dose if it differs, or a comment. Unless noted, calls follow the shape of the dose curve; as a rule, active = well fitted curve in the direction sought with a large enough effect; inconclusive = small, poorly fitted or top-dose-only effect, or another doubt; inactive = no such curve, though single readings can be large; an effect the other way counts as inactive or inconclusive.

SMILES | IP6K1 inhibitor | KDM5B inh | SNCA expr inhib | HEK293 viab
COCCNC(=O)c1ccc2c(c1)N(C)C(CC(=O)N1CCC(O)CC1)CO2 (stereo unspecified) | -9.8 | 28.2µM* | 13.0% | 6.9%
c1cn(CCc2noc(C3CCCO3)n2)c(-c2nc3c(s2)CCCC3)n1 (stereo unspecified) | 3.3 | 31.6µM* | 3.5% | -3.5%
O=C(C1CCN(c2nc3ncccc3o2)CC1)N1CCN(c2ncccn2)CC1 | 7.8 | x | -7.0% | -4.1%
COc1ccc(CCNC(=O)c2cc3n(n2)CC(c2ccc(Cl)cc2)OC3)cc1OC (stereo unspecified) | 31.0 | u | u | -27.8%
O=C(c1ccc(-c2ccc(N3CCSCC3)nc2)cc1)N1CCCCC1 | 20.2 | 28.2µM* | 13.9% | -17.9%
CN1CC2(CCCN(CC3CC3)C2)c2cc(C(=O)N3CC(O)C3)ccc21 (stereo unspecified) | 24.0 | u | 4.5%[87.6 µM] | 13.3%[87.6 µM]
CCNC(=O)c1cc(NC(=O)CC)cc2nc(C)ccc12 | 19.3 | 20µM* | -24.0% | 6.2%
COCCCNC(=O)c1c(C)noc1-c1cc(OC)c(OC)c(OC)c1 | 23.0 | 31.6µM* | 4.0% | 9.6%
COCCN1C(=O)c2ccccc2C(C(=O)NCc2ccc(Cl)cc2)C12CCCC2 (stereo unspecified) | -5.2 | 25.1µM* | -0.7% | -2.7%
CN(Cc1cc(C2CC2)n[nH]1)c1nccc(-c2cccnc2)n1 | 29.1 | 22.4µM* | 34.2% | -1.2%
c1ccc(CSc2ccc(Sc3ccc(SCc4ccccc4)cc3)cc2)cc1 | x | i | x | x
CCS(=O)(=O)c1oc(-c2ccc(F)cc2)nc1S(=O)(=O)c1ccc(Br)cc1 | -9.3 | u | u | 15.8µM*
CCC(C(=O)Nc1sc(C)c(C)c1C#N)c1ccccc1 (stereo unspecified) | x | i | x | x
COc1cccc(C(=O)N2CCN(C(=O)c3nc4cccnc4n(CCc4ccccc4)c3=O)CC2)c1 | 8.0 | x | 16.8% | 18.8%
O=C(c1ccc(Nc2nccc(-c3cc4ccccc4s3)n2)cc1)N1CCC(N2CCCC2)CC1 | -1.1 | x | u | 29.9µM*!
Cc1ccc(C(=O)N2CCN(c3ccc4nnc(-c5ccccc5)n4n3)CC2)cc1 | 4.1 | x | x | x
Cn1nccc1-c1cc2c(cn1)CN(Cc1ccncc1)CCN2 | -10.1 | 35.5µM* | u | 11.7%[87.6 µM]
Cc1noc(-c2ccn3c(CNC(=O)c4ccccc4Cl)nnc3c2)n1 | -3.2 | 28.2µM* | -2.7% | -10.5%
CC(=O)c1ccc(NC(=O)N[C@H]2CO[C@H]3[C@@H]2OC[C@@H]3n2nnnc2Oc2cccc(N(C)C)c2)cc1 | -23.7 | i | 27.7% | -7.5%
COC(=O)[C@@H]1Cc2c([nH]c3ccccc23)[C@H]2C[C@@H](NCCO)C[C@@H](c3ccccc3F)N21 | -6.7 | 28.2µM* | u | u
Cc1ccc(C)c(OCC(=O)c2ccc3c(c2)N(CCCC(=O)NC2CCCCC2)C(=O)CO3)c1 | -8.4 | i | 3.0% | 17.8µM*
CCN(CC)c1nc2ncn(CC(=O)Nc3ccc(Br)c(C)c3)c(=O)c2s1 | x | i | x | x
O=C1NCCCCCCN(C(=O)c2ccco2)[C@H]2C[C@H](C(=O)N3CCN(c4ccccn4)CC3)C[C@@H]12 | 8.3 | 25.1µM* | -14.8% | 5.1%
COCCn1c(SC(C)C(=O)c2ccc(C(C)(C)C)cc2)nnc1-c1ccccc1 (stereo unspecified) | x | i | x | x
COc1cccc2c1cc1c(=O)n(CC(=O)N3CCN(c4cc(Cl)ccc4C)CC3)nc(C)n12 | -8.4 | u | 18.9% | 3.3%
SMILES | IP6K1 inhibitor | KDM5B inh | SNCA expr inhib | HEK293 viab
CN(C)c1cccc(C(=O)N2CCN(c3cc(-c4ccc(Cl)cc4)[nH]n3)CC2)c1 | 6.6 | 31.6µM* | 3.2% | -22.5%
O=C(Cc1ccc(F)cc1)NCc1nnc2ccc(-c3ccc(Cl)cc3)nn12 | 13.9 | u | -9.3% | -7.4%
O=c1c2c(n(Cc3cccnc3)n1-c1ccccc1)CN(Cc1ccccc1Cl)CC2 | 6.5 | u | u | u
CSc1ccc(-c2ccc3c(c2)C(=O)N2CCN(C(=O)C4CCCCC4)C[C@@H]2C(=O)N3)cc1 | -0.4 | 28.2µM* | -7.6% | 0.3%
Cc1ccc(CNC(=O)COc2ccc3c(C(F)(F)F)cc(=O)oc3c2)cc1 | x | i | x | x
CCOc1cc2c(cc1CNC(=O)c1cc(S(=O)(=O)NC3CC3)c(Cl)cc1Cl)OC(C)C2 (stereo unspecified) | x | i | x | x
CC(=O)N(Cc1cccnc1)c1nc2ccc(F)cc2s1 | -1.7 | i | 51.0% | -7.3%
CCn1ncc2c(C(=O)Nc3ccc(OC)c(OC(F)F)c3)cc(-c3cccs3)nc21 | x | i | x | x
COc1cc(OC)cc(C(=O)Oc2ccc(C(C)=O)cc2)c1 | x | i | x | x
CCOc1ccc(-c2ccnc(N3CCOC(CN)C3)n2)cc1C(=O)O (stereo unspecified) | -4.4 | 28.2µM* | -14.1% | 4.2%
CN(C)CCOCC1(C)COc2ccc(C(=O)NCc3ccc(F)cc3)cc2N1 (stereo unspecified) | -11.1 | 39.8µM* | -8.5%[87.6 µM] | 10.1%[87.6 µM]
Cc1nc2scc(CC(=O)N3CCC(C)CC3)n2c(=O)c1-c1cc(C)n(-c2cccc(Cl)c2)n1 | 12.6 | u | -1.6% | 6.2%
O=C(NCc1nnc2c(-c3nc(C4CC4)no3)cccn12)c1cc(Cl)ccc1F | -0.9 | 28.2µM* | -14.3% | 4.4%
Cc1noc(C)c1[S+](=O)([O-])N1CCCC(C(=O)N2CCC(N3CCOC3=O)CC2)C1 (stereo unspecified) | -5.5 | x | 9.2% | -4.2%
Cn1nccc1-c1ccc2ncn(-c3ccccc3)c(=O)c2n1 | 1.2 | 31.6µM* | 3.1%[87.6 µM] | 1.6%[87.6 µM]
COc1ccc(-c2cc3c(=O)n(CCNC(=O)c4ccc(N(C)C)cc4)ccn3n2)cc1 | -9.4 | 25.1µM* | 58.8% | -5.0%
CC(=O)Nc1cccc(-c2nc(-c3c(C)noc3C)cc3cc(CO)oc23)c1 | -12.2 | 39.8µM* | 56.6%[87.6 µM] | -4.2%[87.6 µM]
CCc1cccc(NC(=O)c2cc3n(n2)CC(c2ccc4c(c2)OCO4)OC3)c1 (stereo unspecified) | -2.4 | u | 71.7% | u
Cn1cc(CN2CCCC23CCN(c2ccc(C(F)(F)F)cn2)CC3)cc1C#N | 13.2 | 28.2µM* | 2.2% | -6.3%
Cc1cccc(C(=O)N2CCCC(c3nnnn3-c3ccccc3)C2)c1 (stereo unspecified) | -4.9 | x | -3.1% | 6.1%
CC(C)n1nc(C(=O)OCC(=O)Nc2ccc(Cl)cc2F)c2ccccc2c1=O | x | i | x | x
CN1CC2(CCCN(CC3CC3)C2)c2cc(C(=O)NCCc3ccccc3)ccc21 (stereo unspecified) | 2.9 | 35.5µM* | 9.2%[87.6 µM] | -12.4%[87.6 µM]
Cc1nc2c(C(=O)N3CCC(=O)N(CC4CC4)C(C(C)C)C3)cccc2[nH]1 (stereo unspecified) | 7.7 | i | 0.6% | 4.1%
O=C(NCCc1noc(-c2ccccc2)n1)C1COc2ccccc2C1 (stereo unspecified) | 8.4 | i | 8.8% | 12.2%
O=C(c1cc[nH]c(=O)c1)N1CC(F)(F)C[C@H]1c1nc(C2CC2)no1 | -2.2 | 28.2µM* | 15.0% | 1.2%
